# Data as given in the supplement of paper PMC10338343.
# ± gives the standard deviation.
# Test system: MILI (PIWIL2) piRISC loaded with piRNA #1 (26 nt)
# Test: pre-steady-state target cleavage rate (min^-1); guide: piRNA #1 5'p-UGAGGUAGUAGGUUGUAUAGUAUCCA; MIWI and MILI are mouse PIWI proteins and EfPiwi is from a freshwater sponge; tags in brackets are library labels; higher = faster piRNA-guided slicing of the target
# Settings: auxiliary factor: 500 nM mouse GTSF1
# Outline: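 At 33 °C in HEPES–potassium acetate buffer, a transcribed, DNA-blocked target RNA library […] was exposed for 0–8 or 0–960 min to 1 nM active affinity-purified piRISC carrying a single synthetic guide, with or without 500 nM GTSF1 partner protein. Uncleaved targets were sequenced and normalised to depth and to weakly complementary targets. With three trials pooled and k3 capped at 0.0001 min^-1, a burst-and-steady-state fit produced the pre-steady-state cleavage rate.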
# 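Also: 1 nM active piRISC with 0.1 nM target library at 33 °C single turnover.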
row,Sequence,pre-steady-state target cleavage rate
1,GGAGAGGAUACUAUAGAACCUACUUCCUCA,0.00501 ± 0.0029
2,GGAGACCUAUCUAUACAACCUACUCCCUCA,0.0608 ± 0.0097
3,GGAGACCUAUCUAUACAACCGUACUACCUCA,0.00775 ± 0.0032
4,GGAGACCUAUCUAUACAACCUACAACCACA,0.0576 ± 0.014
5,GGAGACCUAUGAUUACAACCUACAACCUCA,0.00538 ± 0.0023
6,GGAGACCUAUGUAUACAAGCUAGUACCUCA,0.0538 ± 0.0098
7,GGAGACCUAACAUUACAACCUACUACCUCA,0.0283 ± 0.0089
8,GGAGACCUAUGAUUACAAGCUACUUCCUCA,0.0143 ± 0.0037
9,GGAGACCUAUGUAUAUCAACCUACUACCUCA,0.00312 ± 0.0027
10,GGAGACCUAACUAUACAACCUACUACGUCA,0.0415 ± 0.014
11,GGAGACCUAUGAAUACAACCUACUACCUACA,0.00696 ± 0.0027
12,GGAGACCAUACUAUACAACGUACUACGUCA,0.0148 ± 0.0053
13,GGAGACCUAUGUAUACAACCUACUACCGCA,0.085 ± 0.015
14,GGAGACCUAUGAUAACAACCUACCUACCUCA,0.00593 ± 0.003
15,GGAGUGCAUACUUUACAACCUACUACCUCA,0.166 ± 0.0083
16,GGAGACCUUACUAUACAACCUACUGACCUCA,0.107 ± 0.017
17,GGAGACCUAUGAUUUCAUCCUACUACCUCA,0.0038 ± 0.0025
18,GGAGACCUAUGUAUACAACCUACUUCCUGA,0.00819 ± 0.0021
19,GGAGACCUAACUAUACAACCUACUACCAUCA,0.261 ± 0.038
20,GGAGACCUAUGUAUACAACCGACUACCUCA,0.00448 ± 0.0021

row,Sequence,pre-steady-state target cleavage rate
1,GGAGACCUUACUAUACAACCUACUAACUCA,0.0948 ± 0.017
2,GGAGACCUAUGAAUACAACCUACUACCUA,0.00429 ± 0.0026
3,GGAGACCUUACUAUACAUCGUACUACCUCA,0.0364 ± 0.0047
4,GGAGACCUAACUAAACAACCUACUAGCUCA,0.0613 ± 0.018
5,GGAGACCUAUGAUUACAACCGUACUACCUCA,0.00334 ± 0.0031
6,GGAGACCUAUGAUUUACAACCUACUACCUCA,0.00564 ± 0.003
7,GGAGAGGAUACUAUACAACCUCUACCUCA,0.0184 ± 0.0033
8,GGAGACCUAUGUAUACAACCUAACUACCUCA,0.00595 ± 0.0023
9,GGAGACCUAACAAUACAACCUACUACCACA,0.0755 ± 0.019
10,GGAGACCAUACUAUACUUCCUACUACCUCA,0.226 ± 0.021
11,GGAGACCUUACUAUACAAGCUAGUACCUCA,0.138 ± 0.02
12,GGAGACGAUACUAUUCAUCCUACUACCUCA,0.264 ± 0.021
13,GGAGACCUUACAAUACAACCUACUAGCUCA,0.103 ± 0.013
14,GGAGACCUAUGAUAUGUACCUACUACCUGCA,< 0.0001
15,GGAGACCUAUGUAUACAACCUGCUACCUCA,0.0059 ± 0.0023
16,GGAGUGGAUACUAAUACAACCUACUACCUCA,0.135 ± 0.0082
17,GGAGUGGAUACAAAACAACCUACUACCUCA,0.12 ± 0.0086
18,GGAGACGUUACUUUACAACCUACUACCUCA,0.141 ± 0.01
19,GGAGACCUUACUAUACAACCUACAUCCUCA,0.0472 ± 0.0095
20,GGAGAGGAUUCUAUACAACCUAGUACCUCA,0.0548 ± 0.0098
